The list is not random: actives were taken first. Their share in the collection is about 19%.
DT40 TDP1 CPT: growth inhibition of DT40 Tdp1-/-;hTDP1 cells with camptothecin (screen for TDP1 inhibitors) | chicken DT40 Tdp1-/-;hTDP1 cells + 20 nM CPT, ATP luminescence, 48 h | Potency, µM (titrated, usually from 46.2 µM), for the others: top-dose activity change, negative = growth inhibition, hits mostly inhibitors | actives 12% (n = 420,000) | AID 686979; also: potency is read from the fitted curve at half-maximal effect; nearly all actives have a fitted effect of over 55% in size
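Chicken DT40 Tdp1-/- cells stably complemented with human TDP1 were seeded at 400 cells/well in medium containing 20 nM camptothecin, exposed to pin-transferred compounds, and grown at 37 °C for at least 48 hr. Viability was read as ATP luminescence.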
IL-1B inflam inh: blocks inflammasome-driven IL-1 beta release. THP-1 LPS/ATP IL-1B secretion, AlphaLISA, 16 h; active compounds read low. activity change, % at 57.5 µM. actives 4.7% (n = 360,000). AID 743279; in the data active = activity change below about -50%; inconclusive = mostly about -30% to -49%
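Secreted IL-1B measured by AlphaLISA bead assay after 16 h compound exposure of THP-1 cells; compounds (final up to 57.5 uM) added 1 h before LPS (250 ng/mL) and ATP (1.25 mM) stimulation; lower signal means less secretion.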
HT1080NT lethal: kills 2HG-producing HT-1080-NT fibrosarcoma cells; HT-1080-NT fibrosarcoma viability, CellTiter-Glo ATP luminescence, 48 h; Potency, µM (titrated, usually from 46.1 µM), for inactives: at the highest dose activity, negative = less viability, most hits filed as cytotoxic; actives 1.6% (n = 360,000); AID 686970;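 also: NT is the 2HG producing partner of a matched IDH1 knockdown line; potency is read from the fitted curve at half-maximal effect; 0% = DMSO-treated cells and -100% = media-only wells without cells; nearly all actives have a fitted effect of over 55% in size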
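HT-1080-NT; 750 cells/well; 5% FBS RPMI; 48 h compound, 37 degrees C; CellTiter-Glo luminescence; curve fitting and curve-class assignment.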
HT1080 IDH1KD tx: toxicity to HT-1080 IDH1 knockdown cells (counter line); AID 686971; Potency, µM (top dose mostly 46.1 µM), without a hit: at the highest dose activity, negative = toxicity, usual class: cytotoxic; actives 2% (n = 360,000); HT-1080 IDH1 knockdown viability, ATP luminescence, 48 h;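 also: potency is read from the fitted curve at half-maximal effect; 0% = DMSO wells and -100% = cell-free medium wells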
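Viability of IDH1-knockdown HT-1080 fibrosarcoma cells was assessed by CellTiter-Glo after 48 h at 37 °C with titrated compound; concentration-effect curves were classified by fit quality and response size.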
TDP1 cell noCPT: qHTS for Inhibitors of human tyrosyl-DNA phosphodiesterase 1 (TDP1): qHTS in cells in absence of CPT; DT40 Tdp1-/- hTDP1 cells, no CPT, ATP luminescence, 48 h; Potency, µM (highest dose often 46.2 µM), without a hit: at the top dose activity change, negative = growth inhibition, usual class: inhibitors; actives 15% (n = 420,000); AID 686978, 2013; also: potency is read from the fitted curve at half-maximal effect; nearly all actives have a fitted effect of over 55% in size
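Chicken DT40 Tdp1-/- cells complemented with human TDP1, screened without camptothecin (DMSO vehicle only), 400 cells/well. Compounds pin-transferred, cells incubated at 37 °C for at least 48 hr. Growth read as ATP-dependent luminescence (CellTiter-Glo, 30 min at RT).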
Numbers without * were called inactive; u = inconclusive; x = no result shown; [ ] = another dose, or the depositor's remark. Unless noted, calls follow the shape of the dose curve; as a rule, active = well fitted curve in the direction sought with a large enough effect; inconclusive = small, poorly fitted or top-dose-only effect, or another doubt; inactive = no such curve, though single readings can be large; an effect the other way counts as inactive or inconclusive. Unless noted, % is scaled to controls: 0 for no effect and ±100 for the full control effect.

SMILES	DT40 TDP1 CPT	IL-1B inflam inh	HT1080NT lethal	HT1080 IDH1KD tx	TDP1 cell noCPT
O=C(CSc1nc2ccccc2n1Cc1ccc(Cl)cc1)N/N=C/c1ccc(C(=O)O)cc1	1%	-8	7%	-11%	-24%
O=C(O)CCc1ccc(-c2ccc(Cl)cc2)n1CCC(=O)O	8%	2	u	u	8%
Cc1ccc(N(C(=O)c2snc(C(N)=O)c2N)C(C(=O)NC2CCCC2)c2ccco2)cc1 (configuration not stated)	u	-7	-14%	-12%	u
C/C(=N\NC(=O)c1ccc(CN(C)S(=O)(=O)c2ccc(C)cc2)cc1)c1ccc(OC(F)F)cc1	u	31	-18%	-29%	1.5µM*
O=C(Cn1nc(C(=O)O)c2ccccc2c1=O)NCc1ccco1	26µM*	6	8%	-1%	u
O=C(c1ccccc1)[C@@H]1[C@@H](C(=O)c2ccc(F)cc2)[C@@]2(C(=O)Nc3ccccc32)[C@H]2c3ccccc3C=CN12	23µM*	u	-1%	-14%	15µM*
NC(=O)c1ccccc1NC(=O)Nc1cccc2ccccc12	1.6µM*	-11	-14%	-5%	4.6µM*
Cc1ccc2nc(NCc3ccccc3)c3nncn3c2c1	8%	x	x	x	-1%
COc1ccccc1C1NC(=O)NC(C)=C1C(=O)OCc1ccccc1 (configuration not stated)	-19%	-16	-10%	-10%	u
CCOc1ccc2nc(NC(=O)c3cnccn3)sc2c1	23µM*	-16	15%	8%	23µM*
CCc1cc2c(NCC(=O)O)ncnc2s1	-3%	-2	3%	8%	u
CCOC(=O)c1c(-c2ccccc2)csc1NC(=O)c1cc(-c2ccc(Br)cc2)on1	7%	x	x	x	-13%
COC(=O)c1cccc(C23CC4(C2)[C@H](CN(Cc2ccc(C(F)(F)F)cc2)[C@@H]4c2ccccc2)C3c2ccc(C(F)(F)F)cc2)c1 (some centres not stated)	u	36	-11%	-28%	u
CC(NCCC(c1ccccc1)c1ccccc1)c1ccccc1 (configuration not stated)	6.5µM*	u	u	u	5.2µM*
COC(=O)C1=C(C)N(CCc2cc(OC)c(OC)c(OC)c2)C(=O)N[C@H]1c1ccccc1	-22%	15	11%	9%	-24%
COc1nc(N)c(C#N)c(-c2ccc(N(C)CCC#N)cc2)c1C#N	18µM*	u	0%	-7%	7.3µM*
Cc1nc(C)c(-c2csc(Nc3ccc(Cl)cn3)n2)s1	18µM*	22	-22%	-25%	u
COCCNc1ncnc2c1ncn2[C@H]1CN(Cc2ccc(F)cc2)C[C@@H](CO)O1	-18%	20	u	0%	-17%
CN(C(=O)c1ccc2c(=O)n3c(nc2c1)CCCCC3)c1ccccc1F	-15%	28	8%	2%	6%
O=c1cc(O)c2c(=O)n(Cc3ccccc3)c3ccccc3c2o1	u	26	-15%	-24%	23µM*
COc1ccc2nc(/N=C(\N)NC(=O)C(C)(C)C)nc(C)c2c1	-18%	u	4%	-1%	u
CCCCN(C(=O)c1ccc(S(=O)(=O)N(C)C)cc1)c1nc2ccccc2s1	-8%	15	4%	1%	2%
COc1cc(NC(=O)c2cc(-c3cc(F)ccc3OC(C)C)n[nH]2)cc(OC)c1OC	u	u	u	u	16µM*
CCCCCCc1cc2cc(-c3nnc(-c4cc(OC)c(OC)c(OC)c4)o3)c(=O)oc2cc1O	u	40	-2%	-9%	23µM*
COc1ccc(C(=O)N(C)C2CCCCC2)cc1S(=O)(=O)N1CCOCC1	-21%	8	4%	-3%	-10%
SMILES	DT40 TDP1 CPT	IL-1B inflam inh	HT1080NT lethal	HT1080 IDH1KD tx	TDP1 cell noCPT
CC1(C(=O)NCc2ccccc2)CSCC(=O)N1CC(F)(F)F (configuration not stated)	7%	0	3%	-1%	22%
COc1ccccc1N1CCN(CCCNC(=O)c2cnn(-c3ccccc3)c2C2CCN(C(=O)OC(C)(C)C)CC2)CC1	16µM*	x	x	x	16µM*
COc1ccc(OC)c(S(=O)(=O)Nc2cccc3c(O)cccc23)c1	21µM*	5	-2%	-13%	u
Cn1sc2ccccc2c1=O	2.3µM*	-100*	u	u	1.6µM*
CCCCn1c(CCCNC(=O)c2ccco2)nc2ccccc21	u	36	-9%	-1%	15µM*
CCOc1ccc(C(C)C)cc1S(=O)(=O)Nc1cccc(-c2ccc(N3CCOCC3)nn2)c1	u	x	x	x	15µM*
CN(Cc1ccco1)C(=O)Cn1ncc2c([nH]c3ccccc32)c1=O	0%	-2	-1%	-4%	-19%
Cc1cccc(C)c1Nc1sc(C(=O)c2ccccc2)c(N)c1S(=O)(=O)c1ccccc1	4.6µM*	x	x	x	3.7µM*
Cc1cccc(N2CCN(C(=O)C3CCC(=O)N(C4CC4)C3)CC2)c1C (configuration not stated)	16µM*	34	13%	4%	u
O=C(NCCc1c[nH]c2ccccc12)C(=O)NCC(c1ccco1)N1CCN(c2ccccc2F)CC1 (configuration not stated)	u	-2	-19%	-15%	23µM*
O=C1c2ccc(Cl)cc2S(=O)(=O)c2cccc(C(=O)N3CCN(c4ccc(Cl)cn4)CC3)c21	13µM*	-93*	u	u	16µM*
Cc1noc(C)c1C(=O)N1CCC[C@@]2(CCN(c3ncccn3)C2)C1	2%	x	x	x	-16%
Cc1cc(C)cc(NC(=O)COC(=O)c2n[nH]c3ccccc23)c1	-7%	0	-19%	u	-11%
COc1ccc(NC(=O)Nc2cccc(F)c2)c(OC)c1	-5%	u	-4%	-3%	-11%
CC1c2nc3ccccc3n2C(CC(=O)NCc2ccccn2)C(=O)N1Cc1ccccc1 (configuration not stated)	-7%	-8	-2%	-13%	-9%

Bioassay records from PubChem BioAssay.
